Only some compounds are listed: those with a hit (about 4% of all), similar ones and a draw of the others.
Peg3 promoter – Peg3 promoter activity inhibition. HeLa PEG-Prom luciferase reporter, luminescence, overnight. inhibition, % at 20 µM. 360,000 compounds, 1.7% hits;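 active = inhibition of at least 50% at 20 µM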
TWEAK Fn14 block – TWEAK-Fn14 signaling inhibition; TWEAK-stimulated Fn14 reporter cells, luciferase luminescence, 8 h; inhibition, % at 10 µM; 360,000 compounds, 2% hits; in the data active = inhibition above about 50%
HIF-2a block – HIF-2a inhibition; AID 624352; 360,000 compounds, 0.72% hits; 786-0 RCC cells HIF-2a reporter, luciferase luminescence, overnight; inhibition, % at 18.8 µM;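 active = inhibition of the luminescence signal of 40% or more relative to plate controls, in a single-dose primary screen at 18.75 µM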
KKLEB tox – reduces viability of KKLEB cystic fibrosis airway cells | KKLEB CF airway cells viability, ATPlite luminescence, overnight; active compounds read low; cells stimulated with P. aeruginosa culture filtrate | activity change (cytotoxicity), % at 5 µM | 360,000 compounds, 0.36% hits | AID 602141;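 active = corrected activity change at or below -50% at 5 µM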
CF NFkB block – cystic fibrosis NF-kB activation inhibition; 360,000 compounds, 0.86% hits; inhibition, % at 5 µM; KKLEB NF-kB-GFP reporter, PAF-induced, GFP fluorescence overnight;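 active = at least 50% inhibition at 5 µM, scaled per plate between neutral and stimulator controls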;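 note: PAF is a Pseudomonas aeruginosa culture filtrate used as stimulus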
TROY signal inh – inhibitors of TROY-dependent NF-kB signaling. Q293 LMP1-TROYcd NF-kB luciferase reporter, 4 h. inhibition, % at 10 µM. 360,000 compounds, 0.98% hits. AID 1347056;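 active = compounds whose plate-normalised and pattern-corrected inhibition of the luciferase reporter signal at the single screening dose is 50% or more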
Each line names hits and unclear results; the compound was inactive in the other large screens.

COC(=O)CC1(c2cccc3ccccc23)C(=O)c2ccccc2C1=O	HIF-2a block 78
O=C(CNC(=S)N(Cc1ccccc1)Cc1ccccc1F)NCc1ccc(Cl)cc1	Peg3 promoter 52
Cc1ccc(NS(=O)(=O)c2cc(NC(=O)c3ccc4c(c3)NC(=O)CS4)ccc2Cl)c(C)c1	Peg3 promoter 52, TWEAK Fn14 block 66
CC[C@H](C)[C@@H](CN[C@H](CCCCNC)CNC)NCC1CCCC1	none
O=C1C2C(c3ccccc3)CC=CC2[C@H](c2ccoc2)N1Cc1ccccc1 (some centres undefined)	none
Cc1ccc2nc3c(cc(C(=O)NCc4ccccc4)c(=N)n3CCCn3ccnc3)c(=O)n2c1	Peg3 promoter 54
S=c1[nH]cnc2scc(-c3ccc(Cl)cc3)c12	TROY signal inh 67.7
CCOC(=O)/C(N=Nc1ccc(F)cc1)=C(/O)c1ccc([N+](=O)[O-])cc1	CF NFkB block 67
CCN(CC)CCNC(=O)c1ccc(NC(=O)c2ccc(S(=O)(=O)N3CCCCCC3)cc2)cc1	none
N#Cc1ccc(-c2csc(NC(=O)/C=C/c3cccs3)n2)cc1	TROY signal inh 58.6
CC(C)(C)c1ccc(-c2nc(-c3ccncc3)no2)cc1	TWEAK Fn14 block 79, TROY signal inh 72
O=C(CC(=O)N1CCOCC1)N1CCOCC1	none
COc1ccc(S(=O)(=O)N(CCCN2CCOCC2)Cc2cccc(OC)c2OC)cc1	none
O=C(Nc1ccccc1)Nc1ccccc1C(=O)NCc1ccccc1	none
C=CCN1C(=O)/C(=C\C(C)=C\c2ccccc2)SC1=S	none
O=C(N/N=C/c1cccnc1)c1ccccc1Cl	none
Cc1nnc(NC(=O)CS(=O)(=O)Cc2ccccc2)s1	none
Cc1cccc(CSc2nc3c(c(-c4cccs4)c2C#N)CN(C)CC3)c1	none
CCN=c1scc(C)n1/N=C/c1cc(Br)c(O)c(OC)c1	TROY signal inh 58
CN(C)C(=O)c1ccc(-n2nc(C(F)(F)F)c3c2CCCC3)cc1	TWEAK Fn14 block 59 (no result: TROY signal inh)
CCN(CC(=O)NC(C)(C)C)C(=O)CN1c2cccc3cccc(c23)S1(=O)=O	none
O=C(Nc1ccc(Cl)c(Cl)c1)Nc1ccc(Br)cc1F	KKLEB tox -64, CF NFkB block 71
C(=NN=C(NN=Cc1cccs1)NN=Cc1cccs1)c1cccs1	Peg3 promoter 78
CCCN(CC(=O)Nc1ccc(Cl)cc1Cl)C(=O)c1ccc(=O)[nH]c1	none
CC(C)(C)c1ccccc1NC(=O)Nc1nc(C(N)Cc2ccc(F)cc2)cs1 (centres undefined)	Peg3 promoter 98
Clc1ccc(-n2nnc(-c3cccnc3)n2)cc1Cl	none
O=C1OCCC1Sc1nnc(-c2ccco2)o1 (centres undefined)	none
N#C/C(=C/c1ccc(N2CCCCCC2)o1)c1ccc(F)cc1	HIF-2a block 71
Cc1ccc(C)c(N2CCN(C(=O)c3cc4c(C)nc5ccccc5c4o3)CC2)c1	TROY signal inh 52
COc1ccccc1CNc1nc(NCc2ccccc2)nc2ccsc12	TROY signal inh 50
COc1ccc(Cl)c2sc(N(CCN(C)C)C(=O)CCS(=O)(=O)c3ccc(C)cc3)nc12	none
CCN(CC)CCCNC(=S)N1CCN(c2nc(-c3ccc(F)cc3)cs2)CC1	Peg3 promoter 71
Cc1cc2ccccn2c1C(=O)c1ccc([N+](=O)[O-])o1	Peg3 promoter 98.9
CN1c2ccccc2C(C)(C)C12C=Nc1c(cc(N3CCOCC3)c3ccccc13)O2 (centres undefined)	none
c1c2c(cc3sc(N4CCCCC4)nc13)OCO2	TWEAK Fn14 block 72.7

Screening data as filed in PubChem BioAssay.
